Test results reported in the supplement of paper PMC11732987, “Enantioselective OTUD7B fragment discovery through chemoproteomics screening and high-throughput optimisation” (Communications Chemistry, 2025).

Experiments:
Test in all cases: log2 ratio of Biotin-Ahx-Ub-VS probe labelling (fragment/DMSO); higher = less target engagement (more negative = stronger competition), active = hit call of the paper (q ≤ 0.05, log2 ratio ≤ -1)
Conditions in all cases: compound concentration: 200 uM; treatment time: 3 h
USP19 = molecular target: T1, USP19 (UniProt O94966)
T1 sequence (whole entry): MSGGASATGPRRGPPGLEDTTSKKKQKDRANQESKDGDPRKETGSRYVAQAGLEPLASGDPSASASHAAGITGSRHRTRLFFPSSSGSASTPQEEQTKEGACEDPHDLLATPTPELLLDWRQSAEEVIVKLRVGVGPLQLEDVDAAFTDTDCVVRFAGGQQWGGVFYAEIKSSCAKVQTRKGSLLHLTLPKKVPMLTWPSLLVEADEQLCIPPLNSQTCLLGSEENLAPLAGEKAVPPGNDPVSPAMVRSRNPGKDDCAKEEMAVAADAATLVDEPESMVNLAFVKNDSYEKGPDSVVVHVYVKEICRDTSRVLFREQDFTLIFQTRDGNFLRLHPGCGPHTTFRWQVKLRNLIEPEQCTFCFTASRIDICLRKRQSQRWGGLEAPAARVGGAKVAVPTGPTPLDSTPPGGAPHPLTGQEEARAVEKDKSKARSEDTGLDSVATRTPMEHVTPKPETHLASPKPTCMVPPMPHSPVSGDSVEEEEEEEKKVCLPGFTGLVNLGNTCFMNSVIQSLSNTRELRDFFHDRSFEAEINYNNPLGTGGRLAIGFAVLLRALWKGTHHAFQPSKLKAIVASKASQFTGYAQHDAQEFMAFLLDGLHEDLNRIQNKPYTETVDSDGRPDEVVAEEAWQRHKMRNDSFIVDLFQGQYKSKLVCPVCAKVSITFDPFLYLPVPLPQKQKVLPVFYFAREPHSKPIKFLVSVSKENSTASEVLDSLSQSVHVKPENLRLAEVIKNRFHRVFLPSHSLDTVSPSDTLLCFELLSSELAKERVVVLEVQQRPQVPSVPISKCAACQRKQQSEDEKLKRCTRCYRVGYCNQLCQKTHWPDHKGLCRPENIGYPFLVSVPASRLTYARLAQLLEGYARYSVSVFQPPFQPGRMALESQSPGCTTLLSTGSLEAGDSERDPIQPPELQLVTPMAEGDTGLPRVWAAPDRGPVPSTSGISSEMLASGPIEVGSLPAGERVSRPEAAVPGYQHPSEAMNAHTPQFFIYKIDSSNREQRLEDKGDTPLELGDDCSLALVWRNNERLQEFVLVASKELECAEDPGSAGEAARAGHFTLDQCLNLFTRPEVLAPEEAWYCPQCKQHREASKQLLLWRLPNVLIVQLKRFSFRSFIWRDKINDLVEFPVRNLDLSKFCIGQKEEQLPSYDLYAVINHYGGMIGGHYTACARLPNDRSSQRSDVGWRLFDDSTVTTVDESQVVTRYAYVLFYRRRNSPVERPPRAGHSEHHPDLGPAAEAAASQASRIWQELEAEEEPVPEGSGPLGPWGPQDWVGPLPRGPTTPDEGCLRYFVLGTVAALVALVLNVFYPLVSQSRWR
Procedure, shortened: (§1)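 Each value is an average log2 ratio of fragment to vehicle, tested by unpaired t-test. The underlying Spectronaut label-free quantities were global-median-normalised, and only proteins with ≥2 unique peptides were included. Triplicate HEK293T lysate samples (495 µg) were exposed to fragment at 200 µM or vehicle for 3 h, then to Biotin-Ahx-Ub-VS at 0.5 µM final for 1 h, before NeutrAvidin enrichment of labelled DUBs, LysC and trypsin digestion, and diaPASEF LC-MS/MS.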

USP24 = USP24 (UniProt Q9UPU5)
Chain of USP24 (Q9UPU5 whole entry): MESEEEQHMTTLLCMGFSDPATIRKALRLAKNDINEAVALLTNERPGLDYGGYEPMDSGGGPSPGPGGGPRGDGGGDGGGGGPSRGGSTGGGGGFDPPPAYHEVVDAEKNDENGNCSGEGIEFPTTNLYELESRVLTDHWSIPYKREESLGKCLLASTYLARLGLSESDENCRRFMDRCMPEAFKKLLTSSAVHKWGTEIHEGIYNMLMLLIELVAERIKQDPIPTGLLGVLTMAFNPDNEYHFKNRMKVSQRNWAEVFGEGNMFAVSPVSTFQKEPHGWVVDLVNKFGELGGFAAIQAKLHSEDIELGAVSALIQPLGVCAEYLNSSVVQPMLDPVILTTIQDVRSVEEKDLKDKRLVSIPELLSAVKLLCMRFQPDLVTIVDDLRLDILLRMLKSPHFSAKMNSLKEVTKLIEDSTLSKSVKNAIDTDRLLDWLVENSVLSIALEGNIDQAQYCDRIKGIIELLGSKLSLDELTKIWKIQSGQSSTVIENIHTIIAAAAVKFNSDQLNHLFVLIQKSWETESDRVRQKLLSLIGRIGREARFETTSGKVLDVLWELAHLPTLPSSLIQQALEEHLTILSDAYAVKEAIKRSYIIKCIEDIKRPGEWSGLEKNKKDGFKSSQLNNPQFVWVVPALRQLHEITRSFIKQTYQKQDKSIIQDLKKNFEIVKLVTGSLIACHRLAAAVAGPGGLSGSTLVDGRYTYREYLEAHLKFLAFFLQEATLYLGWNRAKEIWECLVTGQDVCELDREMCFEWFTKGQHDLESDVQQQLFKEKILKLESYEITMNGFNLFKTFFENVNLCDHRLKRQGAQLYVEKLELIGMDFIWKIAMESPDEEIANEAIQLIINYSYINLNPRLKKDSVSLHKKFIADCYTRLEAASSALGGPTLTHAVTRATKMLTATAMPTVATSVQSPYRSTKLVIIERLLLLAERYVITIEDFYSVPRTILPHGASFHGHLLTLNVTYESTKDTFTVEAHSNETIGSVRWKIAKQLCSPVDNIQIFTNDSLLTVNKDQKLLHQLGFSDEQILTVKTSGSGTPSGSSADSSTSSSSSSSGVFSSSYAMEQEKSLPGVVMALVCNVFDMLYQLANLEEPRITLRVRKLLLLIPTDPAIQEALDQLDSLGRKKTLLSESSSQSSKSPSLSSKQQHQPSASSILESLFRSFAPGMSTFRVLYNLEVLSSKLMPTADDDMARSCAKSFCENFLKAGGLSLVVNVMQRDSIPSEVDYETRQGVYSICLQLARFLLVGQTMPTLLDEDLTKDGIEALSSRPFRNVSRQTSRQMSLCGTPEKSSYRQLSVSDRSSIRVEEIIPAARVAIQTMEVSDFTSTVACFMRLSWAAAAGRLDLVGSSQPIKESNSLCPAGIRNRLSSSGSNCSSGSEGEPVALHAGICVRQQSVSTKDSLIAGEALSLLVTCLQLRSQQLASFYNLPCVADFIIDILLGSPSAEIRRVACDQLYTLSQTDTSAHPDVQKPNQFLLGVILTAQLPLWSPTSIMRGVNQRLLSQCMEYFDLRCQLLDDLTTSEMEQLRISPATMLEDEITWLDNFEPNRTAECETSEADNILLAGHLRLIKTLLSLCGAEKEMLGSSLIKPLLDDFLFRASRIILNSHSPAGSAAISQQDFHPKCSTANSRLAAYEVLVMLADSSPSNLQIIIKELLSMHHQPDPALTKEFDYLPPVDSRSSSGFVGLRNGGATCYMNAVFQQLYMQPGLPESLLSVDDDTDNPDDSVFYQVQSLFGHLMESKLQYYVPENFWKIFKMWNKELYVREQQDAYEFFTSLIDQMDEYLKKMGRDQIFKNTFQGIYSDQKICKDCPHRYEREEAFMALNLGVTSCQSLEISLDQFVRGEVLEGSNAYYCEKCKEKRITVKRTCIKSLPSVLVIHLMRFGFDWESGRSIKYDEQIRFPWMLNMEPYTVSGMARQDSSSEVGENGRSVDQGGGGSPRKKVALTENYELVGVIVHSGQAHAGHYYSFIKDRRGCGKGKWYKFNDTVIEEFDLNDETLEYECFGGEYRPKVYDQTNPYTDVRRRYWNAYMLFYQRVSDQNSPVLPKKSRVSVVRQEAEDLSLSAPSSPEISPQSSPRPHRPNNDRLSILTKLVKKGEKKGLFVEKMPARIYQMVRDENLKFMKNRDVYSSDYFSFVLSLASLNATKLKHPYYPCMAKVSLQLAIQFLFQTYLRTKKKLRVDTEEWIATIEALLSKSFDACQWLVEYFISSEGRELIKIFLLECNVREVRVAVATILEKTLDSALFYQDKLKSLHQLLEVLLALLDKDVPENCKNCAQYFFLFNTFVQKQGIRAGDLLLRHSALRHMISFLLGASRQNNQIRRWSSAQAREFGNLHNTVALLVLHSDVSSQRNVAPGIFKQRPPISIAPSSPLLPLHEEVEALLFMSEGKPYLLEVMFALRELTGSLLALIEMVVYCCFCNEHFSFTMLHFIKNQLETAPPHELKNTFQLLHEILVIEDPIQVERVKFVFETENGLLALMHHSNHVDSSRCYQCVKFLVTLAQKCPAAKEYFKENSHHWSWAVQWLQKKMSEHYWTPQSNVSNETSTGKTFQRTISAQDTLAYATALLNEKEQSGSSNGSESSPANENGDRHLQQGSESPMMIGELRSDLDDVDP
Procedure, shortened: as §1

USP25 = molecular target: T2, USP25 (UniProt Q9UHP3)
T2 sequence (whole entry): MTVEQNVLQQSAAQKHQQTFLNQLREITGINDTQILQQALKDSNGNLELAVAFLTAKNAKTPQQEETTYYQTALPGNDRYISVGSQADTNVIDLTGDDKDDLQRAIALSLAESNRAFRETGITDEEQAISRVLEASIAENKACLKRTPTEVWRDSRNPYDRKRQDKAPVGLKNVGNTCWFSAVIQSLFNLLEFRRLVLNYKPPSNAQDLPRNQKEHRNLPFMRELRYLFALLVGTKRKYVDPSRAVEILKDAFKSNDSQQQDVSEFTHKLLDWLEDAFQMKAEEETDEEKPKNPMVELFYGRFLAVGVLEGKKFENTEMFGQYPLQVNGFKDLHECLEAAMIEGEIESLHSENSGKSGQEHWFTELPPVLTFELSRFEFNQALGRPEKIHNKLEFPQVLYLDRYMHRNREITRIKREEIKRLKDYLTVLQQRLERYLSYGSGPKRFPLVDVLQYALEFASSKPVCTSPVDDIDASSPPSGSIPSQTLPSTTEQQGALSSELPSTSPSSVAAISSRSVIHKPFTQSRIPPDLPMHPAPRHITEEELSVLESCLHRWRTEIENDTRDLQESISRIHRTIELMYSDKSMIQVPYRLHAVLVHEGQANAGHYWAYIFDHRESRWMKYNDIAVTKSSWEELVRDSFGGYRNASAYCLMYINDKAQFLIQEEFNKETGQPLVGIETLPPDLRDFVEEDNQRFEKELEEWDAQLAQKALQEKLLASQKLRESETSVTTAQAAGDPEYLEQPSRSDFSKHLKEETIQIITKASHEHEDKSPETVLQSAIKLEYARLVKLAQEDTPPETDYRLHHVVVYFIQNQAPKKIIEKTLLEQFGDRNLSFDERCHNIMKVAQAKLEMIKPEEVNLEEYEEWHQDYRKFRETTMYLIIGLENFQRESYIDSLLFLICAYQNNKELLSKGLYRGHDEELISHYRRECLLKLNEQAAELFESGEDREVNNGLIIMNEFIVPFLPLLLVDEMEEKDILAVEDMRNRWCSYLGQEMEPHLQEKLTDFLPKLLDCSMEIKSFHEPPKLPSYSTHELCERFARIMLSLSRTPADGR
Procedure, shortened: as §1

USP28 = molecular target: T3, USP28 (UniProt Q96RU2)
T3 sequence (whole entry): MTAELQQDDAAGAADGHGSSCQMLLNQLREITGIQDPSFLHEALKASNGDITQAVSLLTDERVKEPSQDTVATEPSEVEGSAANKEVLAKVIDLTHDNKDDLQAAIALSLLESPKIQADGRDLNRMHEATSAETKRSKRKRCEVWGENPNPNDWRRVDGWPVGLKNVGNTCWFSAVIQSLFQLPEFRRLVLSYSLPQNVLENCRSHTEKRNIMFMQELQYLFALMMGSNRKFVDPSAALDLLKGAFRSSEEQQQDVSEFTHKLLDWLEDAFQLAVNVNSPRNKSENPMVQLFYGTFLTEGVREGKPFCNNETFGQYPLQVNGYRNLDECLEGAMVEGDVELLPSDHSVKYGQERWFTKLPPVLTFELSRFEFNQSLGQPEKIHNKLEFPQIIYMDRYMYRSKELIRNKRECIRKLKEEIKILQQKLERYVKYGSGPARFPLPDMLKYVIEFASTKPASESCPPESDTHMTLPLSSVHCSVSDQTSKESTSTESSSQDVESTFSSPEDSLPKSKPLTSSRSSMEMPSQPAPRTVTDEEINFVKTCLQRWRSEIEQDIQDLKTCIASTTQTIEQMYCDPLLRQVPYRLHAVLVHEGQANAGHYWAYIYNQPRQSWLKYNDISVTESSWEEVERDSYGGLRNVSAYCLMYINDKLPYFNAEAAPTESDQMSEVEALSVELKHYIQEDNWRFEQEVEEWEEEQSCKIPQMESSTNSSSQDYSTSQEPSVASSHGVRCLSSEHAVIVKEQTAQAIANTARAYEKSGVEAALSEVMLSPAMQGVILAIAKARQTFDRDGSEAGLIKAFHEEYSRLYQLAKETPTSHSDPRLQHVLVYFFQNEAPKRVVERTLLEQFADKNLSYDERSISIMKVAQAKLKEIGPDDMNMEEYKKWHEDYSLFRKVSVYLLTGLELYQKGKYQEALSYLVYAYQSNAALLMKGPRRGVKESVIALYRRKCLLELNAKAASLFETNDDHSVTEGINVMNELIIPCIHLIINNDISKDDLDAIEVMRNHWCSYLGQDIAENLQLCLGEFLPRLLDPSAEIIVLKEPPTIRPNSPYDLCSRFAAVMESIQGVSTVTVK
Procedure, shortened: as §1

Measured: log2 ratio of Biotin-Ahx-Ub-VS probe labelling

Cc1nc(-c2cccc(NC(=O)CCl)c2)cs1
inactive: USP19 -0.375 | USP24 -0.903 | USP25 -0.554 | USP28 -0.634
